# The whole screen tested about 310,000 compounds, of which about 1,900 (0.61%) were called active. Entries that show only a call come without a potency. About 8% were inconclusive and are not listed. This is one part of a sample in which actives are shown more often than they occur. Calls follow the shape of the full dose curve; tested in A549 cells.
# Test: qHTS for Stage-Specific Inhibitors of Vaccinia Orthopoxvirus: mCherry Reporter Primary qHTS; also: nearly all actives have a fitted effect of over 35% in size
# Details: Vaccinia virus mCherry reporter infection, fluorescence; series mostly up to 36.5 µM
# Potency is read from the fitted curve at half-maximal effect.
SMILES,Potency,outcome
CN(C)C(=O)c1cccc(-c2cnc3c(NC=O)cc(-c4ccc(C(=O)N5CCOCC5)cc4)cn23)c1,inactive,–
CCOC(=O)[C@]12CCCC=C1N(Cc1ccc3c(c1)OCO3)C(=O)[C@H](CC(=O)N1CCN(C(=O)c3ccco3)CC1)C2,inactive,–
CCCC[C@@H]1CN=C(N)N1CCc1cccc(F)c1,inactive,–
CC1Cc2ccccc2N1S(=O)(=O)c1c(N)n(C)c(=O)n(C)c1=O (stereo not drawn),inactive,–
COc1cc(C(=O)N[C@@H](C)C(=O)NCc2ccco2)cc(OC)c1OC,inactive,–
CCCC[C@@H]1CN=C(N)N1CCCC,inactive,–
CCC(C)C(=O)O[C@@H]1C[C@@]2(C)C(c3ccoc3)OC(=O)CC23OC2(C)O[C@@]14[C@@]1(C)C(CC(=O)OC)C5(C)CC1(O)C(O)(C5OC(=O)C1(C)OC1C)C(OC(C)=O)[C@@]34O2 (stereo partly drawn),inactive,–
Fc1ccc(/C=N/Nc2nc(-c3cccnc3)nc3ccccc23)cc1,–,inactive [at 7.34 µM]
COc1ccc(NC(=O)c2sc(=O)n(Cc3ccc(S(=O)(=O)N(C)C)cc3)c2C)cc1,inactive,–
FC(F)(F)c1cccc(N/N=C/c2ccccc2)c1,inactive,–
Cc1ccc(Nc2nc(CSc3nnc(-c4ccncc4)n3-c3ccccc3C)cs2)cc1,10 µM (active),–
CCOC(=O)[C@]12CCCC=C1N(Cc1ccc(Cl)cc1Cl)C(=O)[C@H](CC(=O)N1CCCCC1)C2,inactive,–
Cc1oc2c(c1C(=O)N1CCOCC1)C(=O)c1ccccc1C2=O,11.2 µM (active),–
[O-][n+]1onc2c1CCc1[nH]c(-c3ccccc3)nc1-2,15.8 µM (active),–
COc1ccc(Cn2c(=O)[nH]c3cc(C(=O)N4CCN(C(=O)c5ccco5)CC4)ccc3c2=O)cc1,inactive,–
CSCCC(C(=O)NC(C)(C)C)n1c(-c2ccccc2)nc2ccccc21 (stereo not drawn),inactive,–
COc1cc2nc(N3CCCN(C)CC3)nc(NC3CC3)c2cc1OC,inactive,–
COc1cccc(CNc2nc(NCc3cccs3)nc3ccsc23)c1,inactive,–
CC(=O)N1Cc2cc(C(=O)NCc3cccc(F)c3)nc(-c3cccc(C4=CCCC4)c3)c2[C@H]1CCO,inactive,–
CN(C(=O)c1cccc(NC(=O)Cc2cccc(NC(=O)C3CCCN(C(=O)C4CC4)C3)c2)c1)C1CCC1 (stereo not drawn),inactive,–
Cc1ccccc1NC(=O)Cc1nc(COC(=O)CNC(=O)c2ccc(Cl)cc2Cl)cs1,inactive,–
CC(=O)/C(=N\Nc1ccc(Cl)cc1Cl)Sc1cccc2cccnc12,3.55 µM (active),–
COC1CC(OC2CC[C@@]3(C=O)C4CC[C@]5(C)C(C6=CC(=O)OC6)CC[C@@]5(O)C4CC[C@]3(O)C2)OC(C)C1O (stereo partly drawn),2.51 µM (active),–
O=C(NCCOc1ccccc1)N1[C@H]2CC[C@@H]1C=C(c1ccc(F)cc1OCc1ccccc1)C2,inactive,–
CCc1c(-c2ccc(F)cc2)ncn1Cc1cccc(-c2ccccc2)c1,inactive,–
COc1ccc(-c2nnc(SC(C)C#N)o2)cc1 (stereo not drawn),11.2 µM (active),–
CC1(C(=O)Nc2cccc(Oc3ccccc3)c2)CCN1Cc1ccccc1Cl (stereo not drawn),inactive,–
CCOC(=O)[C@]12CCC=C1N(CCC1=CCCCC1)C(=O)[C@H](CC(=O)NCc1ccc(C)o1)C2,inactive,–

# From PubChem BioAssay AID720579 (National Center for Advancing Translational Sciences (NCATS), 2013)
